Data as given in PubChem BioAssay (NCI).
About 83,000 compounds went through this panel and 20% of them were active in at least one assay; those are over-represented in the sample as a whole.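 Testing used 96-well plates and a 48-hour single-concentration exposure. Example: -40 means 40% of the starting cells died.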 Active and inactive are the calls of the source. Rule for the calls: active = growth percent below 10; inactive = the rest.

Tests used:
Assay in all cases: NCI-60 one-dose screen, 48 h (100 = growth as untreated, 0 = no growth, -100 = all killed)
Settings in all cases: 10 µM
HT29 colon = tested on: HT29 colon
SNB-75 CNS = tested on: SNB-75 CNS
SNB-19 CNS = tested on: SNB-19 CNS
U251 CNS = tested on: U251 CNS
PC-3 prostate = tested on: PC-3 prostate
SK-MEL-5 melanoma = tested on: SK-MEL-5 melanoma
UACC-62 melanoma = tested on: UACC-62 melanoma
LOX IMVI melanoma = tested on: LOX IMVI melanoma
SK-MEL-28 melanoma = tested on: SK-MEL-28 melanoma
SN12C renal = tested on: SN12C renal
UO-31 renal = tested on: UO-31 renal
TK-10 renal = tested on: TK-10 renal
ACHN renal = tested on: ACHN renal
CAKI-1 renal = tested on: CAKI-1 renal
A498 renal = tested on: A498 renal
CCRF-CEM leukemia = tested on: CCRF-CEM leukemia
MOLT-4 leukemia = tested on: MOLT-4 leukemia
SR leukemia = tested on: SR leukemia
SK-MEL-2 melanoma = tested on: SK-MEL-2 melanoma
EKVX NSCLC = tested on: EKVX NSCLC

Measured: growth

O=C(Nc1cccc(-n2cc(-c3ccncc3)c(-c3ccc(O)c(Cl)c3)n2)c1)c1cccc(C(F)(F)F)c1
inactive: HT29 colon 31.8% | SNB-75 CNS 39.4% | SNB-19 CNS 69.7% | PC-3 prostate 21% | SK-MEL-5 melanoma 34.6% | UACC-62 melanoma 37.9% | LOX IMVI melanoma 33% | SK-MEL-28 melanoma 43.9% | SN12C renal 49.9% | UO-31 renal 15.8% | TK-10 renal 46.9% | ACHN renal 29.6% | CAKI-1 renal 12.2% | A498 renal 57.7% | CCRF-CEM leukemia 19.8% | MOLT-4 leukemia 29.8% | SR leukemia 18.4%
active: U251 CNS -27.9%

Cc1cccc2c(NCCN(C)C)c3cccc(C(=O)NCCN(C)C)c3nc12
inactive: SNB-19 CNS 14.5% | UACC-62 melanoma 20.8% | EKVX NSCLC 19.4% | SN12C renal 15.9% | A498 renal 33.8%
active: HT29 colon -43.7% | SNB-75 CNS -24.7% | U251 CNS -43% | PC-3 prostate -31% | SK-MEL-5 melanoma 3.71% | LOX IMVI melanoma -61.9% | SK-MEL-2 melanoma -6.23% | UO-31 renal -67.6% | TK-10 renal -15.9% | ACHN renal -44.6% | CAKI-1 renal 6.76% | CCRF-CEM leukemia 3.77% | MOLT-4 leukemia 1.96% | SR leukemia -14.7%

Nc1ncn(C2OC(CO)C(O)C2O)c(=O)n1 (stereo not drawn)
inactive: SNB-19 CNS 17.2% | SK-MEL-5 melanoma 25.5% | EKVX NSCLC 44.9% | SN12C renal 17.4% | A498 renal 19%
active: HT29 colon 6.45% | SNB-75 CNS -32.7% | U251 CNS 5.19% | PC-3 prostate -30.7% | UACC-62 melanoma -8.83% | LOX IMVI melanoma -33.7% | SK-MEL-2 melanoma -21.2% | UO-31 renal 0.167% | TK-10 renal 4.79% | ACHN renal -21.7% | CAKI-1 renal -2.03% | CCRF-CEM leukemia -7.84% | MOLT-4 leukemia 0.695% | SR leukemia -1.52%

COC(=O)C(=C\c1ccc2c(c1)OCO2)/C(=C/c1ccc2c(c1)OCO2)C(=O)OC
inactive: HT29 colon 88.9% | SNB-75 CNS 87.7% | SNB-19 CNS 106% | U251 CNS 98.5% | PC-3 prostate 93.8% | SK-MEL-5 melanoma 101% | UACC-62 melanoma 98.6% | LOX IMVI melanoma 90.8% | SK-MEL-2 melanoma 102% | EKVX NSCLC 97% | SN12C renal 112% | UO-31 renal 90.3% | TK-10 renal 100% | ACHN renal 94.3% | CAKI-1 renal 94.7% | A498 renal 106% | CCRF-CEM leukemia 101% | MOLT-4 leukemia 105% | SR leukemia 98.8%

Cc1ccc(S(=O)(=O)OCCN(CCOS(=O)(=O)c2ccc(C)cc2)c2c[nH]c(=O)[nH]c2=O)cc1
inactive: HT29 colon 99.7% | SNB-75 CNS 92.2% | SNB-19 CNS 100% | U251 CNS 95% | PC-3 prostate 94.6% | SK-MEL-5 melanoma 101% | UACC-62 melanoma 100% | LOX IMVI melanoma 104% | SK-MEL-28 melanoma 102% | SN12C renal 97.4% | UO-31 renal 82.8% | TK-10 renal 112% | ACHN renal 99% | CAKI-1 renal 97.5% | A498 renal 117% | CCRF-CEM leukemia 101% | MOLT-4 leukemia 104% | SR leukemia 104%

COc1ccc(-c2nn(-c3cccc(NC(=O)Nc4cc(C(F)(F)F)cc(C(F)(F)F)c4)c3)cc2-c2ccncc2)cc1Cl
inactive: SNB-19 CNS 30.2% | LOX IMVI melanoma 12.9% | SN12C renal 18.9% | TK-10 renal 11.8% | ACHN renal 11%
active: HT29 colon -17.4% | SNB-75 CNS 6.77% | U251 CNS -75.5% | PC-3 prostate -14.7% | SK-MEL-5 melanoma -37.6% | UACC-62 melanoma 7.55% | SK-MEL-28 melanoma -5.48% | UO-31 renal -11.6% | CAKI-1 renal -12.3% | CCRF-CEM leukemia -17.8% | MOLT-4 leukemia -15.3% | SR leukemia -19.6%

FC(F)(F)c1ccc(-c2cnc(-n3cc(COCCN4CCCCC4)nn3)nc2NC2CCCCCC2)cc1
inactive: SNB-75 CNS 11.5% | SNB-19 CNS 84.2% | SN12C renal 60.4% | ACHN renal 35.7% | CAKI-1 renal 46.6% | A498 renal 66%
active: HT29 colon -73.1% | U251 CNS -74.5% | PC-3 prostate 7.37% | SK-MEL-5 melanoma -91% | UACC-62 melanoma -79.2% | LOX IMVI melanoma -55.8% | SK-MEL-28 melanoma -90.5% | UO-31 renal -6.86% | TK-10 renal -14% | MOLT-4 leukemia -24.1% | SR leukemia -37.4%

C=C(Cl)[C@@](Cl)(CBr)CC[C@@H](Br)C(C)(C)Cl
active: HT29 colon -88.2% | SNB-75 CNS -96.8% | SNB-19 CNS -74.9% | U251 CNS -97.9% | PC-3 prostate -92.7% | UACC-62 melanoma -25.9% | SK-MEL-2 melanoma -30.8% | EKVX NSCLC -79% | UO-31 renal -96.8% | TK-10 renal -98.9% | ACHN renal -99.4% | CAKI-1 renal -98.7%
inactive: SK-MEL-5 melanoma 87.9% | LOX IMVI melanoma 94.5% | SN12C renal 72% | A498 renal 99.3% | CCRF-CEM leukemia 94.3% | MOLT-4 leukemia 81.1% | SR leukemia 75.6%

CN(C)Cc1cn(-c2ncc(-c3ccc(C(F)(F)F)cc3)c(NC3CCCCCC3)n2)nn1
inactive: HT29 colon 31% | SNB-75 CNS 72.9% | SNB-19 CNS 92.1% | U251 CNS 73.3% | PC-3 prostate 77.5% | SK-MEL-5 melanoma 80.6% | UACC-62 melanoma 97.6% | LOX IMVI melanoma 95.7% | SK-MEL-28 melanoma 97.4% | SN12C renal 87.5% | UO-31 renal 42.9% | TK-10 renal 85.2% | ACHN renal 92.1% | CAKI-1 renal 84.7% | A498 renal 76.9% | CCRF-CEM leukemia 80.6% | MOLT-4 leukemia 74.8% | SR leukemia 39.6%

O=C(CCCCCCC(=O)Nc1cccnc1)NO
active: SNB-75 CNS -13.5% | CCRF-CEM leukemia 2%
inactive: HT29 colon 13.2% | SNB-19 CNS 68.1% | U251 CNS 42.2% | PC-3 prostate 26.3% | SK-MEL-5 melanoma 15.3% | UACC-62 melanoma 25.3% | LOX IMVI melanoma 62.4% | SK-MEL-2 melanoma 28.8% | EKVX NSCLC 96.7% | SN12C renal 71.2% | UO-31 renal 30.3% | TK-10 renal 41% | ACHN renal 65.7% | CAKI-1 renal 46.6% | A498 renal 42.9% | MOLT-4 leukemia 16.9% | SR leukemia 28.6%

Cc1ccc(C)c(C(O)(c2cc(C)ccc2C)C2(O)CCCCC2)c1
inactive: HT29 colon 90% | SNB-75 CNS 95.9% | SNB-19 CNS 98.8% | U251 CNS 90.1% | PC-3 prostate 86.8% | SK-MEL-5 melanoma 99.4% | UACC-62 melanoma 89.7% | LOX IMVI melanoma 86.6% | SK-MEL-28 melanoma 105% | SN12C renal 96.8% | UO-31 renal 87.7% | TK-10 renal 89.8% | ACHN renal 89% | CAKI-1 renal 80.5% | A498 renal 94.5% | CCRF-CEM leukemia 94.3% | MOLT-4 leukemia 71.5% | SR leukemia 85.1%

S=C1SCC(c2ccccc2)S1 (stereo not drawn)
inactive: HT29 colon 103% | SNB-75 CNS 92.2% | SNB-19 CNS 97.8% | U251 CNS 95.5% | PC-3 prostate 99.7% | SK-MEL-5 melanoma 103% | UACC-62 melanoma 100% | LOX IMVI melanoma 103% | SK-MEL-28 melanoma 103% | SN12C renal 101% | UO-31 renal 104% | TK-10 renal 107% | ACHN renal 101% | CAKI-1 renal 97.1% | A498 renal 102% | CCRF-CEM leukemia 101% | MOLT-4 leukemia 107% | SR leukemia 103%

CCN(CC)CCN1CC(=O)Nc2cc(Cl)ccc21
inactive: HT29 colon 112% | SNB-75 CNS 92.1% | SNB-19 CNS 104% | U251 CNS 99.7% | PC-3 prostate 90.8% | SK-MEL-5 melanoma 98.6% | UACC-62 melanoma 94.4% | LOX IMVI melanoma 102% | SK-MEL-2 melanoma 104% | EKVX NSCLC 101% | SN12C renal 103% | UO-31 renal 82% | TK-10 renal 114% | ACHN renal 104% | CAKI-1 renal 90.7% | A498 renal 87.6% | CCRF-CEM leukemia 101% | MOLT-4 leukemia 105% | SR leukemia 114%

CCCCCCCCCCCCCCCC(=O)OC1[C@@H](OC(=O)CCCCCCCCCCCCCCC)[C@@H](C(=O)N[C@@H](CCCCN)C(=O)OC)O[C@H]1n1cnc2c(=O)[nH]c(NC(=O)C(C)C)nc21 (stereo partly drawn)
active: SR leukemia 9.69%
inactive: HT29 colon 98.2% | SNB-75 CNS 94.1% | SNB-19 CNS 93.5% | U251 CNS 90.2% | PC-3 prostate 103% | SK-MEL-5 melanoma 101% | UACC-62 melanoma 111% | LOX IMVI melanoma 93.5% | SK-MEL-28 melanoma 113% | SN12C renal 105% | UO-31 renal 87.1% | TK-10 renal 101% | ACHN renal 102% | CAKI-1 renal 94% | CCRF-CEM leukemia 86% | MOLT-4 leukemia 93.4%

CC(C)C[C@H](NC(=O)[C@H](Cc1cccc2ccccc12)NS(=O)(=O)c1cccc2cccnc12)B(O)O
active: HT29 colon -56.6% | SNB-75 CNS -51.9% | SNB-19 CNS 8.26% | U251 CNS -52.9% | PC-3 prostate -23.2% | SK-MEL-5 melanoma -85.8% | UACC-62 melanoma -50.9% | LOX IMVI melanoma -78.7% | SK-MEL-2 melanoma -41.2% | EKVX NSCLC 6.76% | SN12C renal 8.75% | UO-31 renal -80.2% | TK-10 renal -60.2% | ACHN renal -3.75% | CAKI-1 renal -20.7% | A498 renal -36.4% | CCRF-CEM leukemia -18.8% | MOLT-4 leukemia 1.17% | SR leukemia 2.44%

CN1CC[C@@H](c2c(O)cc(O)c3c(=O)cc(-c4ccccc4Cl)oc23)[C@@H](O)C1
active: HT29 colon -7.65% | SNB-75 CNS -71.9% | U251 CNS 8.62% | PC-3 prostate -48.9% | SK-MEL-5 melanoma -38.5% | UACC-62 melanoma -48.8% | LOX IMVI melanoma 5.25% | SK-MEL-2 melanoma -40.7% | EKVX NSCLC 9.74% | UO-31 renal -5.67% | TK-10 renal 0.554% | ACHN renal -14.1% | CAKI-1 renal 5.1% | A498 renal -40.8% | CCRF-CEM leukemia -9.53% | MOLT-4 leukemia -6.09% | SR leukemia -4.82%
inactive: SNB-19 CNS 13.6% | SN12C renal 26.8%
